Hits are enriched below; roughly 3.3% of the tested compounds scored in any of these assays.
Sm TGR inh = blocks Schistosoma mansoni thioredoxin glutathione reductase; purified TGR, DTNB reduction, TNB absorbance 405 nm; Q962Y6; 360,000 tested, 3% active; Potency, µM (titrated, usually from 114 µM), for inactives: top-dose activity change, negative = inhibition, usual class: inhibitors; also: nearly all actives have a fitted effect of over 60% in size
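Kinetic colorimetric format: TGR-catalysed, NADPH-driven DTNB reduction monitored via TNB absorbance. Enzyme dispensed at 20 nM; compound exposure 15 min at room temperature before reaction start.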
AmpC no deterg = blocks E. coli AmpC beta-lactamase in detergent-free assay | P00811 | AmpC nitrocefin hydrolysis, absorbance 480 nm, 0.0001% Triton | Potency, µM (doses to about 57.1 µM), without a hit: top-dose activity change, negative = inhibition, actives largely listed as inhibitors | 330,000 tested, 0.52% active | AID 485341;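 also: plate controls were no compound for no effect and no enzyme for full effect; nearly all actives have a fitted effect of over 20% in size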
Target sequence (P00811 whole entry, looked up): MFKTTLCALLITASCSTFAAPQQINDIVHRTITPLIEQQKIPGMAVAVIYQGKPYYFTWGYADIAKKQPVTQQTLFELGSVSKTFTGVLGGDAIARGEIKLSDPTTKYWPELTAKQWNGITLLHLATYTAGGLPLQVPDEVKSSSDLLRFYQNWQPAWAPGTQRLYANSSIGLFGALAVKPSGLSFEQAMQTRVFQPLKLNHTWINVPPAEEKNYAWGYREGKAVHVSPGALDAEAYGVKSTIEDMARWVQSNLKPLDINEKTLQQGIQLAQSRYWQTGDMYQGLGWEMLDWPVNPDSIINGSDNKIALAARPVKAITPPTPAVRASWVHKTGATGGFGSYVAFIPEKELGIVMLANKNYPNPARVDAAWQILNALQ
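AmpC (5.3 nM in the dispensed reagent) in 20 mM phosphate pH 7.0 with 0.01% (detergent screen) or 0.0001% Triton X-100 was preincubated with compounds for 15 min at room temperature. Nitrocefin was then added from an 800 uM solution, and hydrolysis was followed at 480 nm.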
AmpC inh detg = AmpC beta-lactamase inhibition with detergent present | Potency, µM (series often up to 114 µM), for the others: at the highest dose activity change, negative = inhibition, actives largely listed as inhibitors | P00811 | 370,000 tested, 0.041% active | AmpC hydrolysis of nitrocefin, absorbance 480 nm, 0.01% Triton;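 also: 0% = no-compound wells and -100% = no-enzyme wells; nearly all actives have a fitted effect of over 25% in size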
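20 mM phosphate pH 7.0 + 0.01% (detergent screen) or 0.0001% Triton X-100; 5.3 nM AmpC reagent; cpd preinc 15 min RT; nitrocefin (800 uM stock) to start; A480 q20 s × 4 min; Activity was normalised to no-enzyme and no-compound control wells.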
Starred values were filed as active, the others as inactive; ? = inconclusive; · = no result shown; [ ] = another dose, or the depositor's remark. Calls follow the shape of the dose curve; as a rule, active = well fitted curve in the direction sought with a large enough effect; inconclusive = small, poorly fitted or top-dose-only effect, or another doubt; inactive = no such curve, though single readings can be large; an effect the other way counts as inactive or inconclusive. Unless noted, % is scaled to controls: 0 for no effect and ±100 for the full control effect; potency is read from the fitted curve at half-maximal effect.

SMILES	Sm TGR inh	AmpC no deterg	AmpC inh detg
O=C(NCCN1CCCCC1)c1ccc(Cn2c(SCc3cccc(F)c3)nc3cccnc32)cc1	5.8%	·	14.5%
Cc1cccc(NC(=O)c2ccc(Cn3nc(N4CCN(c5ccccc5)CC4)ccc3=O)o2)c1C	7.4%	·	-4.4%
O=C(O)/C=C/C(=O)c1ccc2c(c1)NC(=O)CO2	1µM*	7.9%	-9.7%
COc1ccc(C)cc1NC(=O)NNC(=O)c1cc2ccccc2cc1O	6.0%	6.31µM*	-0.3%
COc1cc(CN2CCNC(=O)C2CC(=O)N2CCCN(C(C)=O)CC2)cc(OC)c1 (configuration not stated)	31.6µM*	-7.8%	9.9%
COc1ccc(N2C(=O)CC(Sc3n[nH]c(-c4ccccc4)n3)C2=O)cc1 (configuration not stated)	0.316µM*	13.9%	-3.7%
O=C1c2[nH]nc(-c3ccccc3)c2C(c2ccccc2)N1c1cccc(C(F)(F)F)c1 (configuration not stated)	9.9%	·	?
CC(C)c1cc(C(=O)NCc2ccco2)no1	50.1µM*	?	1.0%
COc1ccccc1NC(=O)Cn1c(=O)c(CNc2ccccc2)cc2cc(OC)c(OC)cc21	?	·	1.7%
Cc1cc(C)cc(N2C(=O)CC(Sc3nnnn3-c3ccccc3)C2=O)c1 (configuration not stated)	5.01µM*	-21.6%	-12.7%
COc1ccc(N(CC(=O)Nc2ccc(C)c(C)c2)S(=O)(=O)c2ccc(C)cc2)cc1OC	-1.8%	·	-0.1%
COc1ccc(C(=O)NNc2ncnc3c2cnn3-c2ccccc2)cc1	0.6%	·	-7.7%
Cc1ccc(/C=C2/C(=O)NC(=O)N(CCc3ccc(F)cc3)C2=O)s1	?	-0.6%[2.29 µM]	-4.5%
CCSC1=NC(C)(C)C=C(C)N1	-4.3%	?	-0.5%
Cc1ccc(Nc2nc(-c3ccc(O)c(O)c3)cs2)nc1	5.62µM*	-37.1%	10.9%
O=C1C=C(Nc2ccccc2O)c2ccccc2C1=O	-35.2%	-20.7%	?
O=C(/C=C/c1ccc2c(c1)OCO2)NCc1ccco1	39.8µM*	-6.5%	?
CCCn1ccc2c(OCC(=O)Nc3ccc(F)cc3F)cccc2c1=O	6.6%	·	2.5%
CCc1ccc(C(=O)c2cnc3ccc(F)cc3c2S(=O)(=O)c2ccccc2)cc1	-15.8%	·	-2.6%
Cc1scc(CN2CCN(c3ccc(F)cc3)CC2)c1C	2.9%	·	17.9%
C=CCn1c(SCC(=O)Nc2ccccc2C)nc2sc(C)c(C)c2c1=O	-3.9%	-15.9%	-2.3%
O=C(CSc1n[nH]c(-c2ccccc2Cl)n1)N1CCN(c2ccccc2)CC1	1.1%	·	19.5%
Cc1ccc(CCNC(=O)c2cn(C)c3ccc(S(=O)(=O)N4CCC(C)CC4)cc3c2=O)cc1	5.8%	·	-1.2%
CCNC(=O)c1ccc2nc(Cc3ccccc3)oc2c1	1.1%	·	-0.3%
COc1ccccc1NC(=O)c1ccc(-n2cccn2)c([N+](=O)[O-])c1	25.1µM*	-32.4%	-0.4%
SMILES	Sm TGR inh	AmpC no deterg	AmpC inh detg
CC1=C/C(=C(/c2ccc(O)c(C)c2)c2ccccc2S(=O)(=O)O)C=CC1=O	-24.8%	-15.4%	-0.5%
NC(N)=NS(=O)(=O)c1ccc(NC(=S)NC(=O)Cc2ccc(Cl)cc2)cc1	?	10µM*	?
CSc1ccc(CCNC(=O)CCc2c(C)nc3c4cccnc4nn3c2C)cc1	-1.8%	·	11.1%
CCOc1ccc(N2C(=O)NC(=O)/C(=C\c3ccc(N4CCCCC4)o3)C2=O)cc1	-34.5%	-5.1%	-7.6%
Cc1nonc1CN(C)C(=O)CC1C(=O)NCCN1Cc1c(F)cccc1Cl (configuration not stated)	5.4%	-11.5%	-2.4%
O=C(N/N=C/c1ccc(-c2cccc(C(F)(F)F)c2)o1)c1cccc(F)c1	-19.5%	-34.9%	-0.8%
CCc1ccc(C2CC(=O)c3c([nH]c(C(=O)OCCOc4ccccc4)c3C)C2)cc1 (configuration not stated)	7.0%	·	18.1%
CCOc1ccc(Nc2nc3ccccc3n3c(CC)nnc23)cc1	-8.6%	·	3.5%
Cc1cccc(-n2ncc(C(=O)NCc3ccco3)c2C2CCN(C(=O)OC(C)(C)C)CC2)c1	-6.0%	·	-1.0%
Cc1cc(C)c(S(=O)(=O)/N=C2/C=C(Sc3ncn[nH]3)C(=O)c3ccccc32)cc1C	0.316µM*	-56.8%	-8.9%
CCCCOc1ccc(C(=O)N2CCC(c3nc4ccccc4o3)CC2)cc1	2.6%	·	15.7%
Nc1nc(N)nc(-c2cc(O)ccc2O)n1	-29.0%	-12.8%	-7.6%
C(=C\c1ccco1)/C=N/n1cnnc1	28.2µM*	-8.1%	?
N[C@@H](C(=O)N[C@@H]1C(=O)N2C(C(=O)O)=C(Cl)CS[C@H]12)c1ccccc1	-21.7%	-29.8%	-15.6%
Cc1ccc2oc(=O)c3cc(C(=O)Nc4ccc(C)c(F)c4)sc3c2c1	?	·	-7.1%
C/C(=N/O)c1no[n+]([O-])c1/C(C)=N\O	7.08µM*	5.5%	-3.7%
Cc1cc(=O)[nH]c(SCC(=O)Nc2ccc(Br)cn2)n1	-3.4%	1.26µM*	3.9%
CC(C)(C)c1ccc(C(=O)NCC(c2ccco2)S(=O)(=O)c2ccccc2)cc1 (configuration not stated)	-13.8%	·	2.9%
CC1=C/C(=C(/c2cc(C)c(O)c(Br)c2)c2ccccc2S(=O)(=O)O)C=C(Br)C1=O	44.7µM*	-23.3%	2.2%
COc1ccc(N(CC(C)C)S(=O)(=O)c2nnc(NC(=O)c3cccs3)s2)cc1	-9.5%	·	21.0%
Cn1ccc2c(OCC(=O)NCc3ccccc3Cl)cccc2c1=O	7.9%	·	-1.1%
Cc1ccc(S(=O)(=O)Nc2cc(Cl)c3oc4c(c3c2)CCCC4)cc1	-8.6%	·	-11.8%
COc1ccc(C(=O)/C=C/Nc2cc(C)on2)c(OC)c1	-13.2%	-2.8%	-7.9%
CCCN1C(C(=O)c2ccccc2)=C(OC(=O)COc2ccc(C)cc2)c2ccccc2S1(=O)=O	10µM*	·	15.3%
O=C(CSc1c2c(nc3cc(Cl)ccc13)CCCC2)NCc1ccco1	89.1µM*	-43.3%	-7.3%
SMILES	Sm TGR inh	AmpC no deterg	AmpC inh detg
COc1cc(OC)cc(C(=O)NC(=S)Nc2ccc(Cl)c(C(=O)O)c2)c1	22.4µM*	-20.9%	0.2%
COC/C=C/C1=CC2=CC(=O)C(C)(OC(=O)c3cnc4ccccc4n3)C(=O)C2=CN1CCN1CCOCC1 (configuration not stated)	14.1µM*	167.0%	5.7%
Cc1nn(C(C)C(=O)NCc2ccco2)c(C)c1[N+](=O)[O-] (configuration not stated)	-19.4%	-16.9%	1.5%
CCCCC(=O)OC1=C(C(=O)c2ccccc2)N(C)S(=O)(=O)c2ccccc21	-28.1%	·	9.1%
CN1C(=O)C(=Cc2coc3ccccc3c2=O)C(=O)N(C)C1=O	10µM*	-10.3%	6.3%
CCOc1ccc(NC(=O)C2CCCN(c3nnc(-n4c(C)ccc4C)s3)C2)cc1 (configuration not stated)	-25.6%	·	21.0%
O=C(N/N=C/c1ccncc1)c1cc2ccccc2cc1O	7.7%	-13.9%	5.2%

Assay outcomes (PubChem BioAssay)
